According to PubChem BioAssay:
Results filed as inconclusive are left out. Activity calls are given as the source filed them.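 The calls were made as follows, unless noted: active = normalized viability below 100% at a tested concentration; inactive = the rest.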

Key:
[1] = viability loss in pontine glioma line – cell-based, SU-DIPG-XVII, MIPE5.0, CellTiter-Glo, qHTS, dose response (AID 1347060; cut-off not given, nearly all actives have AC50 up to about 26 µM;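 as to AC50: cells exposed to compound for 48 hours before viability readout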); conditions: CellTiter-Glo ATP luminescence
[2] = viability loss in pontine glioma line – cell-based, JHH-DIPG-1, MIPE4.0, CellTiter-Glo, qHTS, dose response (AID 1347062; cut-off not given, nearly all actives have AC50 up to about 27 µM;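 as to AC50: cells exposed to compound for two days before readout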); conditions: JHH-DIPG-1 viability, CellTiter-Glo ATP luminescence
[3] = viability loss in pontine glioma line – cell-based, SU-DIPG-XIII, MIPE5.0, CellTiter-Glo, qHTS, dose response (AID 1347064; cut-off not given, nearly all actives have AC50 up to about 23 µM;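 as to AC50: cells exposed to compound for 48 hours before the viability read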); conditions: CellTiter-Glo ATP luminescence
[4] = viability loss in pontine glioma line – cell-based, SU-DIPG-XXV, MIPE5.0, CellTiter-Glo, qHTS, dose response (AID 1347065; cut-off not given, nearly all actives have AC50 up to about 26 µM;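 also: cells exposed to compound for 48 hours before ATP readout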); conditions: CellTiter-Glo ATP luminescence
[5] = growth inhibition of DIPG cells – cell-based, MIPE4.0 library, CellTiter-Glo luminescence, qHTS (AID 1347066; cut-off not given, nearly all actives have AC50 up to about 30 µM;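 also: cells exposed to compound for 48 hours before readout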); conditions: SU-DIPG-VI viability, CellTiter-Glo ATP luminescence
[6] = compounds altering HSF1 focus formation in cells – imaging, Selleck Cancer Library (AID 1347162; in the data active = plate-normalised HSF1 focus index below about 0.46); conditions: human cells, HSF1 nuclear foci imaging, at 10 µM; SSMD: measured here: HSF1 foci SSMD mean; cell count: measured here: cell number; plate-normalised HSF1 focus index: stronger effect = lower value
[7] = drug combination growth inhibition, ovarian cancer – cell-based, oncology-focused library, rucaparib conditional, profiling panel (AID 1508598); conditions: patient-derived ovarian cancer cells, CellTiter-Glo viability, 144 h, stronger effect = lower value
[8] = JHH-DIPG-1 glioma cell viability, MIPE5.0 library, CellTiter-Glo luminescence, qHTS (AID 1347067; cut-off not given, nearly all actives have AC50 up to about 26 µM;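 also: cells exposed to compound for 48 hours before readout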); conditions: JHH-DIPG-1 glioma viability, CellTiter-Glo ATP luminescence
[9] = growth inhibition of DIPG cells – cell-based, MIPE5.0 library, qHTS (AID 1347068; cut-off not given, nearly all actives have IC50 up to about 30 µM;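 as to IC50: cells exposed to compound for 48 hours before viability readout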); conditions: SU-DIPG-XXV viability
[10] = viability loss with induced miR-34 in A549 – imaging, A549 dox-inducible miR-34, nuclei and caspase counts, primary screen (AID 1347080;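 active = compounds whose cell count with miR-34 switched on is under 0.7 times the count with it off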); conditions: A549 miR-34 inducible, Hoechst nuclei count, 48 h
[11] = MELAS cybrid and Rieske KO viability enhancers – cell-based, MELAS cybrids, Rieske KO mouse fibroblasts, CellTiter-Glo, primary screen (AID 1508586;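 active = mean z-score across replicates of 1.96 or higher in either the MELAS or the Rieske mutant cell line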;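 also: z relative to plate mean and SD of compound and empty wells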); conditions: low glucose
[12] = at 0.000305 µM, OCI-C5x cells, with rucaparib 10 µM, 100% = cells with rucaparib alone
[13] = at 0.000305 µM, OCI-C5x cells, without rucaparib
[14] = at 0.000305 µM, OCI-P5x cells, with rucaparib 20 µM, 100% = cells with rucaparib alone
[15] = at 0.000305 µM, OCI-P5x cells, without rucaparib
[16] = at 0.00122 µM, OCI-C5x cells, with rucaparib 10 µM, 100% = cells with rucaparib alone
[17] = at 0.00122 µM, OCI-C5x cells, without rucaparib
[18] = at 0.00122 µM, OCI-P5x cells, with rucaparib 20 µM, 100% = cells with rucaparib alone
[19] = at 0.00122 µM, OCI-P5x cells, without rucaparib
[20] = at 0.00488 µM, OCI-C5x cells, with rucaparib 10 µM, 100% = cells with rucaparib alone
[21] = at 0.00488 µM, OCI-C5x cells, without rucaparib
[22] = at 0.00488 µM, OCI-P5x cells, with rucaparib 20 µM, 100% = cells with rucaparib alone
[23] = at 0.00488 µM, OCI-P5x cells, without rucaparib
[24] = at 0.0195 µM, OCI-C5x cells, with rucaparib 10 µM, 100% = cells with rucaparib alone
[25] = at 0.0195 µM, OCI-C5x cells, without rucaparib
[26] = at 0.0195 µM, OCI-P5x cells, with rucaparib 20 µM, 100% = cells with rucaparib alone
[27] = at 0.0195 µM, OCI-P5x cells, without rucaparib
[28] = at 0.0781 µM, OCI-C5x cells, with rucaparib 10 µM, 100% = cells with rucaparib alone
[29] = at 0.0781 µM, OCI-C5x cells, without rucaparib
[30] = at 0.0781 µM, OCI-P5x cells, with rucaparib 20 µM, 100% = cells with rucaparib alone
[31] = at 0.0781 µM, OCI-P5x cells, without rucaparib
[32] = at 0.313 µM, OCI-C5x cells, with rucaparib 10 µM, 100% = cells with rucaparib alone
[33] = at 0.313 µM, OCI-C5x cells, without rucaparib
[34] = at 0.313 µM, OCI-P5x cells, with rucaparib 20 µM, 100% = cells with rucaparib alone
[35] = at 0.313 µM, OCI-P5x cells, without rucaparib
[36] = at 1.25 µM, OCI-C5x cells, with rucaparib 10 µM, 100% = cells with rucaparib alone
[37] = at 1.25 µM, OCI-C5x cells, without rucaparib
[38] = at 1.25 µM, OCI-P5x cells, with rucaparib 20 µM, 100% = cells with rucaparib alone
[39] = at 1.25 µM, OCI-P5x cells, without rucaparib
[40] = at 5 µM, OCI-C5x cells, with rucaparib 10 µM, 100% = cells with rucaparib alone
[41] = at 5 µM, OCI-C5x cells, without rucaparib
[42] = at 5 µM, OCI-P5x cells, with rucaparib 20 µM, 100% = cells with rucaparib alone
[43] = at 5 µM, OCI-P5x cells, without rucaparib

CC[C@@H]1C(=O)N(C)c2cnc(Nc3ccc(C(=O)NC4CCN(C)CC4)cc3OC)nc2N1C1CCCC1
inactive: plate-normalised HSF1 focus index [6] 1.16 | viability [7, 12] 116% | viability [7, 13] 133% | viability [7, 16] 126% | viability [7, 17] 124%
4.3: SSMD [6]
7240: cell count [6]
active: AC50 [1] 0.0661 µM | AC50 [2] 8.33 µM | AC50 [3] 1.48 µM | AC50 [4] 0.0372 µM | AC50 [5] 20.9 µM | viability [7, 14] 89.2% | viability [7, 15] 77.1% | viability [7, 18] 89.5% | viability [7, 19] 50.9% | viability [7, 20] 51.4% | viability [7, 21] 47.2% | viability [7, 22] 74.9% | viability [7, 23] 17% | viability [7, 24] 40.7% | viability [7, 25] 37.1% | viability [7, 26] 71.7% | viability [7, 27] 18.2% | viability [7, 28] 38.3% | viability [7, 29] 30.4% | viability [7, 30] 66.7% | viability [7, 31] 16.5% | viability [7, 32] 32.5% | viability [7, 33] 30.3% | viability [7, 34] 48.5% | viability [7, 35] 15.8% | viability [7, 36] 15.9% | viability [7, 37] 18.2% | viability [7, 38] 43% | viability [7, 39] 15.1% | viability [7, 40] 18% | viability [7, 41] 21.9% | viability [7, 42] 34.3% | viability [7, 43] 15.2%

CN1CC(=O)NC1=NC(=O)Nc1cccc(Cl)c1
inactive: outcome [1] | outcome [2] | outcome [3] | outcome [4] | outcome [8] | outcome [9]
active: AC50 [5] 23.5 µM

COc1cc(Nc2ncc3c(n2)-c2ccc(Cl)cc2C(c2c(F)cccc2OC)=NC3)ccc1C(=O)O
1.04: fold change ([10]; measured here: relative caspase fold change +Dox/-Dox)
2.08: SSMD [6]
active: AC50 [1] 0.148 µM | AC50 [3] 8.33 µM | AC50 [4] 0.0934 µM | AC50 [8] 8.33 µM | IC50 [9] 3.72 µM | viability [7, 12] 94.6% | viability [7, 21] 98.7% | viability [7, 24] 94.4% | viability [7, 27] 99.3% | viability [7, 28] 75.5% | viability [7, 29] 70.5% | viability [7, 30] 91.7% | viability [7, 31] 70.7% | viability [7, 32] 74.5% | viability [7, 33] 82.5% | viability [7, 34] 87.4% | viability [7, 35] 63.8% | viability [7, 36] 76.8% | viability [7, 37] 77% | viability [7, 38] 82.8% | viability [7, 39] 56.7% | viability [7, 40] 42.9% | viability [7, 41] 34.9% | viability [7, 42] 78.6% | viability [7, 43] 39%
1850: cell count ([10]; measured here: total cells with miR-34 induction, stronger effect = lower value)
0.925: z-score ([11]; Rieske KO mouse fibroblast survival, CellTiter-Glo 72 h)
6720: cell count [6]
inactive: outcome [2] | fold change ([10]; stronger effect = lower value, cell number ratio, induced over uninduced) 1.23 | plate-normalised HSF1 focus index [6] 1.13 | z-score ([11]; MELAS cybrid survival, CellTiter-Glo 48 h, stronger effect = higher value) -0.56 | viability [7, 13] 108% | viability [7, 14] 113% | viability [7, 15] 109% | viability [7, 16] 112% | viability [7, 17] 101% | viability [7, 18] 110% | viability [7, 19] 106% | viability [7, 20] 107% | viability [7, 22] 110% | viability [7, 23] 106% | viability [7, 25] 103% | viability [7, 26] 106%
1510: cell count ([10]; measured here: total cells without miR-34 induction)
